PP1 inh = PP1-alpha (human) inhibition in PP5 counter-screen | purified PP1alpha, OMFP fluorescence | inhibition, % at 6.7 µM | actives 0.9% (n = 320,000) | AID 2235;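 active means inhibition above the mean inhibition of all tested compounds plus 3 SD, computed separately for each screening campaign, cut at about 15% in these data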
PP5 primary = blocks human protein phosphatase 5 activity. actives 0.18% (n = 320,000). P53041. purified PP5c, OMFP substrate fluorescence. inhibition, % at 6.7 µM;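 active means inhibition above the campaign's mean inhibition across all tested compounds plus 3 SD, cut at about 9.5% in these data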;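 further: 0% = DMSO only and 100% = 100 µM cantharidin control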
IDE cell activ = activators of human insulin-degrading enzyme in cells; activation, % at 5.96 µM; actives 0.073% (n = 340,000); AID 493087; HEK cells, FAbeta-B cleavage, fluorescence polarization; 0% vehicle, 100% cell-free pure enzyme wells; P14735;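 active means activation above the mean of all tested compounds plus 3 SD, set per screening campaign, cut at about 17% in these data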
SKKanGAS inh = blocks kanamycin growth of S. pyogenes SKKanGAS strain; actives 1.3% (n = 300,000); AID 1662; inhibition, % at 7.5 µM; BacTiter-Glo, 6 h;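 active means mean replicate score, as percent of positive control median, at least 50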;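 further: strain carries kanamycin resistance gene driven by streptokinase promoter and grows in 40 µg/ml kanamycin; loss of luminescence reflects streptokinase promoter inhibition or plain growth inhibition; 0% = median of DMSO wells and 100% = positive control at its reference dose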
IDE inh = inhibitors of human insulin-degrading enzyme in cells; HEK cells, FAbetaB cleavage, fluorescence polarization; actives 0.41% (n = 320,000); AID 434962; inhibition, % at 5.59 µM;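 active means percent inhibition above the average of all tested compounds plus 3 SD, set per screening campaign, cut at about 16% in these data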;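 further: IDE supplied by intact live HEK cells; FP after avidin binding of uncleaved biotin substrate so inhibition keeps polarization high; 0% = DMSO wells and 100% = 60 µM reference IDE inhibitor Ii1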
Exocytosis inh = lytic granule exocytosis inhibition; TALL-104 LAMP-1 surface exposure, flow cytometry; cells stimulated with thapsigargin and PMA; inhibition, % at 10 µM; actives 0.66% (n = 360,000); AID 651702;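 active means inhibition above about 55%, limit read from the data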
Granule exo CP1 = blocks lytic granule exocytosis; shares compounds with Exocytosis inh; inhibition, % at 10 µM; actives 11% (n = 1,500); TALL-104 cells, LAMP-1 externalization, flow cytometry; stimulated with PMA plus thapsigargin; in the data active means inhibition above about 60%;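 further: 0% = stimulated vehicle wells and 100% = unstimulated wells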
Active calls of the source: *; x = not tested or not shown. This is a sample that favours compounds with a hit; in the whole collection about 2.8% have one here.

SMILES	PP1 inh	PP5 primary	IDE cell activ	SKKanGAS inh	IDE inh	Exocytosis inh	Granule exo CP1
CS(=O)(=O)c1ccc(C(=O)NC2CCCc3ccccc32)cc1 (stereo not given)	-1	0	-1	4	7	-1	x
Cc1cc(NCCCOC(C)C)n2c(nc3ccccc32)c1C#N	0	1	3	21	4	62*	-14
COc1ccc(/C=C/C(=O)OCC(=O)Nc2nnc(-c3ccccc3)o2)c(OC)c1	x	x	x	x	x	48	x
CCOc1ccc(OCC)c(NC(=O)CN(c2ccc(OC)cc2)S(=O)(=O)c2c(C)noc2C)c1	3	5	1	9	5	57*	-5
O=C(Nc1nc2ccccc2n1CCN1CCOCC1)c1ccccc1	0	2	3	7	6	-8	x
CCc1ccc(N(C(=O)Cn2nnc(-c3ccccc3)n2)C(C(=O)NC2CCCCC2)c2ccccn2)cc1 (stereo not given)	-5	-2	3	15	1	3	x
COc1ccc(S(=O)(=O)c2c(O)cc(C)c(NS(=O)(=O)c3ccccc3)c2C)cc1	2	2	2	6	0	70*	-5
COc1cc(NC(=O)c2cc3ccccc3cc2O)c(OC)cc1Cl	-2	5	0	17	2	32	x
Cc1ccc(/C=C2/NC(=O)N(Cc3ccccc3)C2=O)o1	1	0	-6	6	5	58*	-9
O=C(CCN1CCN(c2ccc([N+](=O)[O-])cc2)CC1)c1ccc(Cl)cc1	5	1	-2	-1	2	84*	-8
Cc1ccccc1NC(=O)CSCc1cc(=O)n2ccsc2n1	-4	-2	2	-4	-2	3	x
COc1ccc(C(=O)Nc2ccccc2NC(=O)c2ccc(OC)cc2)cc1	-4	-1	7	-16	5	-2	x
NC(=O)CC(NC(=O)Cc1cccc2ccccc12)c1ccc(N2CCC(Cc3ccccc3)CC2)c([N+](=O)[O-])c1 (stereo not given)	13	3	4	14	2	60*	-10
CC(=O)Nc1ccc(S(=O)(=O)N2CCCc3ccccc32)cc1	-4	-1	-3	-6	-1	-2	x
Cc1cccc(NC(=O)CN2C(=O)N/C(=C/c3cc(C)n(-c4cccnc4)c3C)C2=O)c1	10	-1	0	3	4	0	x
Cc1csc2sc(-c3ccnc(SCC(=O)NCc4ccccc4)n3)c(C)c12	6	2	-6	18	-1	66*	-11
COc1cccc(N/C=C/c2onc(C)c2[N+](=O)[O-])c1	1	-1	-2	3	4	-1	x
CC(C)(C)CC(C)(C)N=C1Nc2cc(Cl)c(Cl)cc2NC12C[C@H]1CCC(=O)N3CC[C@@H](C2)[C@@H]13 (stereo not given in full)	x	x	5	x	x	76*	-12
Cc1cccc(-c2nc(CS(=O)CC(=O)NCCc3ccc(Cl)cc3)c(C)o2)c1 (stereo not given)	0	0	6	-1	1	58*	-4
CC(NC(=S)Nc1ccc(F)cc1)c1ccccc1 (stereo not given)	-1	4	1	5	-2	74*	-5
COCC(C)N1C(=O)Cc2c1nc(N)c1c(N)nc(N3CCN(c4ccccc4F)CC3)c(C#N)c21 (stereo not given)	11	8	-1	24	-3	-1	x
CCCCC(=O)N/N=C(/C)C1=C(C)C(C)(C)OC1=O	-2	3	8	-7	1	4	x
CCN(Cc1ccccc1)S(=O)(=O)c1ccc(C(=O)N(CCCN(C)C)c2nc3cc4c(cc3s2)OCO4)cc1	9	2	-11	7	2	66*	55
CC(C)(C)C1CCC(=O)N(CCOc2ccccc2)CC1 (stereo not given)	2	3	3	0	2	67*	-13
Cc1cc(C)n2nc(SCC(=O)N3CCCC(C)C3)nc2n1 (stereo not given)	x	x	4	x	1	0	x
SMILES	PP1 inh	PP5 primary	IDE cell activ	SKKanGAS inh	IDE inh	Exocytosis inh	Granule exo CP1
C=CCN1C(=O)/C(=C\C=C2\N(C)c3ccccc3C2(C)C)SC1=S	-2	0	-10	x	2	0	x
COc1cccc(-c2cnc3c(NC(C)=O)cc(-c4ccsc4)cn23)c1	x	x	x	x	x	77*	91*
CCCCc1ccc(NC(=O)CSc2nc(=O)n(CCN(CC)CC)c3c2CCCC3)cc1	3	0	1	-4	6	82*	-2
O=C(c1ccco1)N1CCC(c2nc(-c3ccccc3Cl)no2)CC1	1	10	3	-6	5	100*	-5
CC1(C(=O)NCc2ccccc2)CN(S(C)(=O)=O)CC(=O)N1C1CC1 (stereo not given)	x	x	x	x	x	-3	x
Cc1ccc(Cn2ccc(NC(=O)c3cc(-c4ccc5c(c4)OCO5)on3)n2)cc1	x	x	5	-7	x	-1	x
CC(C)c1ccc(NC(=S)Nc2ccc(OC(F)(F)F)cc2)cc1	4	0	-2	-1	6	0	x
CCCCn1nnnc1C(c1cc2ccccc2o1)N1CCN(CC(=O)NC(C)C)CC1 (stereo not given)	x	x	x	x	x	-3	x
O=C(Nc1cccnc1)c1ccc(Cl)c(S(=O)(=O)N2CCCCC2)c1	0	1	1	-4	-2	-1	x
Oc1ccccc1Nc1nc(NCc2ccco2)c2ccccc2n1	7	6	-10	16	-1	61*	89*
CCC1(C)CC2(CCCN(CCC(O)(c3ccccc3)c3ccccc3)C2)CCO1 (stereo not given)	-2	2	-1	1	5	58*	-11
O=C(NC1CC1)c1cccc(Nc2ccc(-c3ccc4c(c3)OCCO4)nn2)c1	-6	6	3	-6	3	71*	3
COC(=O)c1sc(N)c(C(=O)OC)c1COC(=O)[C@@H](NS(=O)(=O)c1cccc(Cl)c1)C(C)C	2	3	0	11	-1	9	x
O=C1CC2(CCCCCC2)Oc2ccccc21	0	2	6	10	13	63*	-14
Oc1ccc(C[C@H]2CNC(=S)N2CC2CCCN2C[C@H](Cc2ccc(O)cc2)N2C[C@H](Cc3ccccc3)N(CC3CCCCC3)C2=S)cc1 (stereo not given in full)	x	x	1	x	x	17	x
CCc1ccc(NC(=O)CSc2nc(NS(=O)(=O)c3ccccc3)cc(=O)[nH]2)cc1	x	x	-5	-2	x	1	x
O=C(CCC(=O)N1CCOCC1)NCCc1ccc(Cl)cc1Cl	-4	2	5	39	2	-5	x
Cc1ccc(NC(=O)c2ccc(OC(=O)COc3ccc(Cl)cc3C)cc2)cc1	3	-1	-2	-6	-2	-7	x
CO[C@@H]1CN(C)C(=O)c2ccc(NS(=O)(=O)c3c(C)noc3C)cc2OC[C@@H](C)NC[C@@H]1C	x	x	x	x	x	15	x
O=C(NCC1CCCO1)c1[nH]c(C(F)(F)F)nc1-c1ccccc1 (stereo not given)	x	x	x	x	x	-3	x
COc1cc2ccccc2cc1C(=O)NC(=S)Nc1cccc(C(=O)O)c1	4	1	x	38	7	-6	x
CCOc1ccc(N(CC(=O)NCCc2ccc(C)cc2)S(=O)(=O)c2c(C)noc2C)cc1	1	4	3	4	0	79*	-3

Screening data: PubChem BioAssay, several laboratories
